Reference: PubChem BioAssay AID1159580 (chemical genetic matrix, 2015)
“And” between values parts separate entries of the source, which are not always exact repeats. Equal values may be shown once. Out of some 5,500 compounds screened, about 2,000 (36%) were called active. Inconclusive results (about 18%) are left out. No stated cut-off is given here; in the data, active means normalized growth mostly below about 0.91 (no sharp cut-off); inconclusive means no clear call, values can overlap the other calls; inactive means mostly above about 0.92. The list shows a part of the results.

Experiment: chemical genetic growth profiling, strain panel (AID 1159580);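 further: tested at 20 µM; growth read once vehicle control cultures reached saturation at 30 °C; 1 = growth at the plate median or of vehicle wells; lower values mean less growth of the strain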
Settings: S. cerevisiae deletion strains, growth OD

Measured: normalized growth

Cc1ccsc1/C=C/C1=NCCCN1C
inactive: locus YAL013W, strain DEP1, hits give low values 1.01 | locus YAL021C, strain ccr4, hits give low values 1 | locus YAL026C, strain drs2, hits give low values 0.996 | locus YAL030W, strain snc1, hits give low values 0.996 | locus YBL061C, strain skt5, hits give low values 0.984 | locus YBR009C, strain hhf1, hits give low values 1 | locus YBR021W, strain FUR4, hits give low values 1.02 | locus YBR023C, strain chs3, hits give low values 0.984 | locus YBR171W, strain sec66, hits give low values 0.99 | locus YBR229C, strain ROT2, hits give low values 1.01 | locus YBR231C, strain swc5, hits give low values 1.07 | locus YBR279W, strain paf1, hits give low values 0.992 | locus YCL011C, strain gbp2, hits give low values 0.982 | locus YCL016C, strain dcc1, hits give low values 0.996 | locus YCL029C, strain bik1, hits give low values 0.969 | locus YCL061C, strain MRC1, hits give low values 0.992 | locus YCL069W, strain vba3, hits give low values 0.986 | locus YCR088W, strain abp1, hits give low values 0.993 | locus YDL005C, strain med2, hits give low values 0.983 | locus YDL035C, strain GPR1, hits give low values 1.02 | locus YDL040C, strain nat1, hits give low values 0.985 | locus YDL074C, strain BRE1, hits give low values 0.995 | locus YDL101C, strain DUN1, hits give low values 0.991 | locus YDL134C, strain PPH21, hits give low values 1.02 | locus YDL185W, strain tfp1, hits give low values 0.938 | locus YDL192W, strain arf1, hits give low values 0.972 | locus YDR001C, strain nth1, hits give low values 0.996 | locus YDR069C, strain doa4, hits give low values 0.993 | locus YDR101C, strain arx1, hits give low values 0.965 | locus YDR137W, strain rgp1, hits give low values 0.941 | locus YDR150W, strain NUM1, hits give low values 0.998 | locus YDR159W, strain sac3, hits give low values 0.998 | locus YDR162C, strain NBP2, hits give low values 1.01 | locus YDR195W, strain ref2 1.01 | locus YDR297W, strain sur2, hits give low values 1 | locus YDR318W, strain mcm21, hits give low values 0.972 | locus YDR334W, strain swr1, hits give low values 0.986 | locus YDR335W, strain msn5, hits give low values 0.991 | locus YDR388W, hits give low values 0.98 | locus YDR392W, strain spt3, hits give low values 0.992 | locus YDR502C, strain sam2, hits give low values 1 | locus YEL003W, strain gim4, hits give low values 0.996 | locus YEL037C, strain rad23, hits give low values 0.995 | locus YEL061C, strain CIN8 (second series), hits give low values 0.992 | locus YEL061C, strain CIN8, hits give low values 1 | locus YER015W, strain faa2, hits give low values 0.971 | locus YER016W, strain bim1, hits give low values 0.982 | locus YER110C, hits give low values 0.982 | locus YER111C, strain swi4, hits give low values 0.989 | locus YER155C, strain BEM2 (second series), hits give low values 1 | locus YER155C, strain BEM2, hits give low values 0.988 | locus YER167W, strain BCK2, hits give low values 1.01 | locus YFR010W, strain ubp6, hits give low values 0.992 | locus YGL078C, strain dbp3, hits give low values 0.984 | locus YGL086W, strain mad1, hits give low values 1.01 | locus YGL167C, strain pmr1, hits give low values 0.987 | locus YGL173C, strain kem1, hits give low values 0.987 | locus YGL227W, strain vid30, hits give low values 0.991 | locus YGL240W, strain doc1, hits give low values 1 | locus YGL248W, strain PDE1, hits give low values 1.02 | locus YGL253W, strain hxk2, hits give low values 0.995 | locus YGR078C, strain PAC10, hits give low values 1 | locus YGR135W, strain pre9, hits give low values 1.01 | locus YGR229C, strain SMI1, hits give low values 1.03 | locus YGR252W, strain gcn5, hits give low values 1.06 | locus YHR013C, strain ard1, hits give low values 0.978 | locus YHR027C, strain rpn1, hits give low values 0.982 | locus YHR030C, strain SLT2, hits give low values 1 and 0.986 | locus YHR079C, strain IRE1 (second series), hits give low values 0.963 | locus YHR079C, strain IRE1, hits give low values 0.974 | locus YHR094C, strain hxt1, hits give low values 0.956 | locus YHR129C, strain ARP1, hits give low values 1 | locus YHR142W, strain chs7, hits give low values 0.997 | locus YHR200W, strain rpn10, hits give low values 0.984 | locus YIL066C, strain RNR3, hits give low values 0.998 | locus YIL073C, strain SPO22, hits give low values 0.91 | locus YIL125W, strain kgd1, hits give low values 0.984 | locus YIR030C, strain dcg1, hits give low values 0.976 | locus YJL092W, strain hpr5, hits give low values 0.993 | locus YJL095W, strain BCK1 (second series), hits give low values 0.991 | locus YJL095W, strain BCK1, hits give low values 0.988 and 1 | locus YJL115W, strain asf1, hits give low values 0.99 | locus YJL129C, strain trk1, hits give low values 0.985 | locus YJL134W, strain LCB3, hits give low values 1 | locus YJL154C, strain vps35, hits give low values 0.984 | locus YJL164C, strain tpk1, hits give low values 0.99 | locus YJL166W, strain qcr8, hits give low values 0.994 | locus YJL168C, strain set2, hits give low values 0.984 | locus YJL187C, strain SWE1 (second series), hits give low values 0.99 | locus YJL187C, strain SWE1, hits give low values 0.997 | locus YJR043C, strain POL32, hits give low values 1.01 | locus YJR066W, strain TOR1, hits give low values 0.967
